We go through 37 molecules from PubChem BioAssay (Tox21).

“And” between values parts separate entries of the source, which are not always exact repeats. Equal values may be shown once. Results filed as inconclusive are left out. Where a call stands in place of a potency, no number is given. A structure can be active in one record and inactive in another. The source made the active and inactive calls. Calls come from the whole dose curve; as a rule, active = well fitted activation curve with a large enough effect in the repeat runs; inconclusive = weak or mixed curves; inactive = flat fitted curve, though single readings scatter.

One experiment in a line: A CellTox Green Cytotoxicity Assay to monitor cytotoxicity in HepG2 cells - 24 hour (AID 1224878). Note: nearly all actives have a fitted effect of over 45% in size. The following applies: CellTox Green fluorescence; series mostly up to 76.8 µM. The method, boiled down:
(§1)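 Continuous culture of HepG2 cells with a membrane-impermeant DNA dye; rising fluorescence marks dead cells. Compound exposure lasted up to 40 h at 37 C, with reads every 8 h from 0 h.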
On to `CCCCOCCOC(C)=O`, for which the Potency entry was “inactive”.
Same read-out and setting: under `[CH3][Sn]([Cl])([Cl])[Cl]` stands “inactive”; under `Nc1ccc([N+](=O)[O-])cc1N`, “inactive”.
The same measure, in the same setting: then `ClC(Cl)(Cl)Br`, with “inactive”; and `COc1ccc(C=O)cc1OC`, with “inactive”; and `Brc1ccc(Br)cc1`, with “inactive”.

The nature of another experiment: A CellTox Green Cytotoxicity Assay to monitor cytotoxicity in HepG2 cells - 40 hour (AID 1224879). Note: nearly all actives have a fitted effect of over 40% in size. Note: potency is the fitted concentration of half-maximal effect. The following applies: CellTox Green fluorescence; series mostly up to 76.8 µM. The method, boiled down: as §1
Consider `CCC(=O)Nc1ccc(Cl)c(Cl)c1`, for which the Potency entry is “inactive”.
Still for that read-out and setting: under `ClCC(Cl)CCl` stands “inactive”.
On the same count and under the same terms, under `O=[N+]([O-])/N=C1\NCCN1Cc1ccc(Cl)nc1` stands “inactive”.
Still for that read-out and setting: under `ClC(Cl)(Cl)c1ccccc1` stands “inactive”; under `CCN(CC)C(=O)C(C)Oc1cccc2ccccc12` (stereo not drawn), “inactive”; under `CC(C)(C#N)N=NC(C)(C)C#N`, “inactive”.
Turning to `CCCCOCC1CO1` (stereo not drawn), the Potency entry is “inactive and 43.6 µM (active)”.
Same read-out and setting: under `CS(=O)(=O)NC(=O)c1cc(Oc2ccc(C(F)(F)F)cc2Cl)ccc1[N+](=O)[O-]` stands “inactive”.
Regarding `CC(C)(c1ccccc1)c1ccc(O)cc1`, the Potency was 48.6 µM (active) and 24.5 µM (active).
Take `CC(C)Nc1ccc(Nc2ccccc2)cc1`: the Potency was 43.6 µM (active).
As to `COP(=O)(NC(C)=O)SC` (stereo not drawn), the Potency entry is “inactive”.
As for `C[N+](C)(C)C`, the Potency result is “inactive”.
For the molecule `CC1CC(=O)O1` (stereo not drawn), the Potency entry is “inactive”.
On the same count and under the same terms, under `CCOP(=S)(OCC)OP(=S)(OCC)OCC` stands “inactive”; under `CNC(=S)S`, “inactive”.
`O=S(=O)(O)C(F)(F)C(F)(F)C(F)(F)C(F)(F)C(F)(F)C(F)(F)C(F)(F)C(F)(F)F`: the Potency is 16.5 µM (active) and inactive.
Still for that read-out and setting: then `CCOS(=O)(=O)OCC`, with “inactive”; and `C=CC(Cl)CCl` (stereo not drawn), with “inactive”.
The same measure, in the same setting: under `C[C@]12CCC(=O)C=C1CC[C@@H]1[C@@H]2CC[C@@]2(C)[C@H]1CC[C@]2(C)O` stands 19.7 µM (active) and 23.9 µM (active); under `CC(C)(c1ccccc1)c1ccc(O)c(C(C)(C)c2ccccc2)c1`, 54.4 µM (active) and 43.6 µM (active).
Same read-out and setting: then `OCCOCCO`, with “inactive”.
Take `Cl`: the Potency entry is “inactive”.
Regarding `COP(=S)(OC)Oc1ccc(S(=O)(=O)N(C)C)cc1`, the Potency entry is “inactive”.
On the same count and under the same terms, then `O=C(O)c1nn(Cc2ccc(Cl)cc2Cl)c2ccccc12`, with “inactive and 95.2 nM (active)”; and `CC(C)(O)C(=O)Nc1ccc([N+](=O)[O-])c(C(F)(F)F)c1`, with “inactive”.
On the same count and under the same terms, then `CNC(=O)Oc1cccc2c1OC(C)(C)C2`, with “inactive”; and `Oc1ccc(Cl)cc1Cl`, with “inactive”; and `CC[n+]1c(-c2ccccc2)c2cc(N)ccc2c2ccc(N)cc21`, with “inactive”.
The same measure, in the same setting: then `N#CC(c1ccccc1)c1ccccc1`, with “inactive”.
Regarding `[Cl-].[Cl-].[Cl-].[Fe+3]`, the Potency entry is “inactive”.
Consider `CCCCCCCCCCCCCl`, for which the Potency result was “inactive and 12.3 µM (active)”.
The same measure, in the same setting: under `CCCCOCCOC(C)=O` stands “inactive”.
Regarding `[CH3][Sn]([Cl])([Cl])[Cl]`, the Potency result is “inactive”.
The same measure, in the same setting: under `Nc1ccc([N+](=O)[O-])cc1N` stands “inactive”.
In the case of `ClC(Cl)(Cl)Br`, the Potency entry was “inactive”.
On the same count and under the same terms, then `COc1ccc(C=O)cc1OC`, with “inactive”.
Same read-out and setting: then `Brc1ccc(Br)cc1`, with “inactive”.
